In ChEMBL document CHEMBL1157539, “Thousands of chemical starting points for antimalarial lead identification” (Nature, 2010):

These molecules were tested on Plasmodium falciparum (assay: GSK_TCMDC: Inhibition of Plasmodium falciparum 3D7 in whole red blood cells, using parasite LDH activity as an index of growth. Test compounds present at 2uM).
Assay type: functional
For CC(C)NCc1cccc(-c2ccc(NS(=O)(=O)c3cccc4cccnc34)cc2)c1.O=C(O)C(F)(F)F, the Inhibition was 90%. COc1ccc(Br)cc1C1Nc2ccc3ccccc3c2C2=C1C(=O)CC(c1ccccc1)C2 (stereo not given) was tested, and the Inhibition was 100%. COc1ccc(-c2cccc(NC(=O)c3ccc(C#N)cc3)c2)cc1CNC(C)C.O=C(O)C(F)(F)F was tested, and the Inhibition was 100%. With O=C(Nc1cccc(-c2cccc(CN3CCCC3)c2)c1)c1cccc(Cl)c1.O=C(O)C(F)(F)F the Inhibition was 89%. In the case of CCn1c(Sc2ccc([N+](=O)[O-])c(C#N)c2)nnc1-c1cccc(Cl)c1, the Inhibition was 89%. Molecule Oc1ccccc1CN(CCCN(Cc1ccccn1)Cc1ccccc1O)Cc1ccccn1 has an Inhibition of 92%. CC(=O)Nc1cccc(CNc2cc(C)nc(Nc3ccc(C)cc3)n2)c1 showed an Inhibition of 82%. With O=C(NC1CCN(CCC(NC(=O)c2ccccc2)c2ccc(Cl)c(Cl)c2)CC1)c1ccc(Cl)cc1 (stereo not given) the Inhibition was 97%. In the case of Cc1ccc(F)c(OCC2CCN(c3ccc(C(=O)NC4CC4)cn3)CC2)c1, the Inhibition was 94%. CCCCCC(=O)N1CCOC(CCN2CCc3c(c4ccccc4n3C)C2)(c2ccc(Cl)c(Cl)c2)C1 (stereo not given) showed an Inhibition of 95%. CC(C)C[C@H](NC(=O)c1cccc(F)c1)C(=O)N[C@H](/C=N/NC(=O)c1ccccc1)CCc1ccccc1 gave an Inhibition of 93%. Work on O=C(/C=C/c1ccc(I)cc1)NCCCCCN1CCC(c2c[nH]c3ccccc23)CC1 yielded an Inhibition of 95%. Cc1c[nH]c2cc(/C=C/C(=O)NC3CCC(CCN4CCc5ccc(C#N)cc5CC4)CC3)ccc12.Cl (stereo not given) gave an Inhibition of 95%. With CC1CCCN(C(=O)c2cc(-c3ccccn3)nc3c(Cl)cccc23)C1 (stereo not given) the Inhibition was 86%. COc1ccc2ncc(F)c(CCN3C4CCC3CC(NCc3cc5c(cn3)OCS5)C4)c2n1.Cl (stereo not given) was tested, and the Inhibition was 95%. Cl.N=C(N)c1ccc2[nH]c(SCc3ccccc3)nc2c1 showed an Inhibition of 97%. Molecule O=c1cc(NCCCNCc2cccc(I)c2)[nH]c2ccccc12 has an Inhibition of 90%. Cc1cccc2nc(-c3cccc(-c4ccc(NC(=O)c5cccnc5)cc4)c3)[nH]c12 showed an Inhibition of 100%. Work on O=C(NCCc1cccc(Cl)c1Cl)c1cnc(N2CCN(c3ccncc3)CC2)c(Cl)c1.O=C(O)C(F)(F)F yielded an Inhibition of 100%. Work on Cc1ccccc1N1CCN(c2ccc(C(=O)NC(C)C)cn2)CC1.O=C(O)C(F)(F)F yielded an Inhibition of 89%. Cc1cc(NCCc2cccc(F)c2)nc(NC(=N)Nc2cccc(C(F)(F)F)c2)n1 gave an Inhibition of 100%. CS(=O)(=O)NCCCNCc1ccc(-c2cccc(-c3nc4cc(F)ccc4[nH]3)c2)cc1.O=C(O)C(F)(F)F showed an Inhibition of 98%. Clc1ccccc1CCNCC1CCN(CC2CCCCC2)CC1.O=C(O)C(F)(F)F was tested, and the Inhibition was 97%. With O=C(Nc1ccc(C(F)(F)F)cc1)Nc1ccccc1N1CCNCC1.O=C(O)C(F)(F)F the Inhibition was 94%. Work on COc1cc(CN2CCC(CO)(Cc3cccc(C(F)(F)F)c3)CC2)c(Cl)cc1O yielded an Inhibition of 99%. In the case of CC(C)(C)CCN1CCC(CNC(=O)c2cc(-c3cccc(C(F)(F)F)c3)cs2)C1.O=C(O)C(F)(F)F (stereo not given), the Inhibition was 93%. Cc1ccc(NC(=O)NC2CCN(c3ccnc4ccccc34)CC2)cc1.O=C(O)C(F)(F)F gave an Inhibition of 97%. Work on Br.CCCOc1ccc(CCCON2C(N)=NC(N)=NC2(C)C)cc1 yielded an Inhibition of 95%. N#Cc1ccc(-c2ccc(C(=O)NCCCCN3CCC(c4cc(Br)c5c(c4OCC(N)=O)CCCC5)CC3)cc2)cc1 showed an Inhibition of 100%. Molecule CN1CCN(c2ccc(Nc3c4ccccc4nc4ccccc34)cc2)CC1 has an Inhibition of 100%. Molecule CCN1CCC(NCc2ccc(-c3ccc(Cl)s3)cc2)CC1 has an Inhibition of 96%. For CCCc1cc(NC2CCN(C)CC2)nc(Nc2ccc(F)cc2)n1, the Inhibition was 95%. CCCCNCc1ccc(-c2nc(CN(CCCN3CCN(C)CC3)C(=O)Nc3cccc(Cl)c3)cs2)cc1.O=C(O)C(F)(F)F gave an Inhibition of 99%. Work on Cc1cccc2nc(-c3cccc(-c4cccc(NC(=O)Nc5ccsc5)c4)c3)[nH]c12 yielded an Inhibition of 100%. Work on COc1ccc(CNc2ncnc3c2[nH]c2ccc(F)cc23)cc1 yielded an Inhibition of 93%. Cl.Oc1cccc(-c2nc3cc(C4=NC5CCCCC5N4)ccc3[nH]2)c1 (stereo not given) was tested, and the Inhibition was 98%. O=C(NCCCCCN1CCC(c2c[nH]c3ccccc23)CC1)Nc1ccc(I)cc1 gave an Inhibition of 100%. Molecule CCCCOc1ccc(C(=O)C(CCC(CNC(C)(C)C)C(=O)c2ccc(OCCCC)cc2)CNC(C)(C)C)cc1.Cl (stereo not given) has an Inhibition of 94%. Work on O=[N+]([O-])c1ccccc1/C=N/Nc1ccnc2ccc(C(F)(F)F)cc12 yielded an Inhibition of 100%. Work on COc1ccc(-c2cnc(N)c(-c3nc4cc(Br)ccc4[nH]3)c2)cc1.O=C(O)C(F)(F)F yielded an Inhibition of 100%.

The molecules below were run on Plasmodium falciparum (assay: GSK_TCMDC: Inhibition of Plasmodium falciparum Dd2 in whole red blood cells, using parasite LDH activity as an index of growth. Test compounds present at 2uM).
Assay type: functional
Work on CC(C)NCc1cccc(-c2ccc(NS(=O)(=O)c3cccc4cccnc34)cc2)c1.O=C(O)C(F)(F)F yielded an Inhibition of 10%. In the case of COc1ccc(Br)cc1C1Nc2ccc3ccccc3c2C2=C1C(=O)CC(c1ccccc1)C2 (stereo not given), the Inhibition was 96%. For COc1ccc(-c2cccc(NC(=O)c3ccc(C#N)cc3)c2)cc1CNC(C)C.O=C(O)C(F)(F)F, the Inhibition was 14%. For O=C(Nc1cccc(-c2cccc(CN3CCCC3)c2)c1)c1cccc(Cl)c1.O=C(O)C(F)(F)F, the Inhibition was 30%. CCn1c(Sc2ccc([N+](=O)[O-])c(C#N)c2)nnc1-c1cccc(Cl)c1 was tested, and the Inhibition was 22%. Molecule Oc1ccccc1CN(CCCN(Cc1ccccn1)Cc1ccccc1O)Cc1ccccn1 has an Inhibition of 92%. Molecule CC(=O)Nc1cccc(CNc2cc(C)nc(Nc3ccc(C)cc3)n2)c1 has an Inhibition of 23%. O=C(NC1CCN(CCC(NC(=O)c2ccccc2)c2ccc(Cl)c(Cl)c2)CC1)c1ccc(Cl)cc1 (stereo not given) showed an Inhibition of 36%. Molecule Cc1ccc(F)c(OCC2CCN(c3ccc(C(=O)NC4CC4)cn3)CC2)c1 has an Inhibition of 95%. With CCCCCC(=O)N1CCOC(CCN2CCc3c(c4ccccc4n3C)C2)(c2ccc(Cl)c(Cl)c2)C1 (stereo not given) the Inhibition was 80%. CC(C)C[C@H](NC(=O)c1cccc(F)c1)C(=O)N[C@H](/C=N/NC(=O)c1ccccc1)CCc1ccccc1 was tested, and the Inhibition was 71%. For O=C(/C=C/c1ccc(I)cc1)NCCCCCN1CCC(c2c[nH]c3ccccc23)CC1, the Inhibition was 2%. Molecule Cc1c[nH]c2cc(/C=C/C(=O)NC3CCC(CCN4CCc5ccc(C#N)cc5CC4)CC3)ccc12.Cl (stereo not given) has an Inhibition of 59%. Work on CC1CCCN(C(=O)c2cc(-c3ccccn3)nc3c(Cl)cccc23)C1 (stereo not given) yielded an Inhibition of 9%. With COc1ccc2ncc(F)c(CCN3C4CCC3CC(NCc3cc5c(cn3)OCS5)C4)c2n1.Cl (stereo not given) the Inhibition was 48%. Work on Cl.N=C(N)c1ccc2[nH]c(SCc3ccccc3)nc2c1 yielded an Inhibition of 100%. In the case of O=c1cc(NCCCNCc2cccc(I)c2)[nH]c2ccccc12, the Inhibition was 9%. Molecule Cc1cccc2nc(-c3cccc(-c4ccc(NC(=O)c5cccnc5)cc4)c3)[nH]c12 has an Inhibition of 45%. Work on O=C(NCCc1cccc(Cl)c1Cl)c1cnc(N2CCN(c3ccncc3)CC2)c(Cl)c1.O=C(O)C(F)(F)F yielded an Inhibition of 99%. Cc1ccccc1N1CCN(c2ccc(C(=O)NC(C)C)cn2)CC1.O=C(O)C(F)(F)F showed an Inhibition of 91%. Cc1cc(NCCc2cccc(F)c2)nc(NC(=N)Nc2cccc(C(F)(F)F)c2)n1 showed an Inhibition of 99%. For CS(=O)(=O)NCCCNCc1ccc(-c2cccc(-c3nc4cc(F)ccc4[nH]3)c2)cc1.O=C(O)C(F)(F)F, the Inhibition was 1%. In the case of Clc1ccccc1CCNCC1CCN(CC2CCCCC2)CC1.O=C(O)C(F)(F)F, the Inhibition was 38%. O=C(Nc1ccc(C(F)(F)F)cc1)Nc1ccccc1N1CCNCC1.O=C(O)C(F)(F)F was tested, and the Inhibition was 69%. COc1cc(CN2CCC(CO)(Cc3cccc(C(F)(F)F)c3)CC2)c(Cl)cc1O was tested, and the Inhibition was 64%. CC(C)(C)CCN1CCC(CNC(=O)c2cc(-c3cccc(C(F)(F)F)c3)cs2)C1.O=C(O)C(F)(F)F (stereo not given) gave an Inhibition of 13%. With Cc1ccc(NC(=O)NC2CCN(c3ccnc4ccccc34)CC2)cc1.O=C(O)C(F)(F)F the Inhibition was 52%. For Br.CCCOc1ccc(CCCON2C(N)=NC(N)=NC2(C)C)cc1, the Inhibition was 94%. In the case of N#Cc1ccc(-c2ccc(C(=O)NCCCCN3CCC(c4cc(Br)c5c(c4OCC(N)=O)CCCC5)CC3)cc2)cc1, the Inhibition was 89%. In the case of CN1CCN(c2ccc(Nc3c4ccccc4nc4ccccc34)cc2)CC1, the Inhibition was 94%. Molecule CCN1CCC(NCc2ccc(-c3ccc(Cl)s3)cc2)CC1 has an Inhibition of 23%. CCCc1cc(NC2CCN(C)CC2)nc(Nc2ccc(F)cc2)n1 was tested, and the Inhibition was 16%. In the case of CCCCNCc1ccc(-c2nc(CN(CCCN3CCN(C)CC3)C(=O)Nc3cccc(Cl)c3)cs2)cc1.O=C(O)C(F)(F)F, the Inhibition was 73%. For Cc1cccc2nc(-c3cccc(-c4cccc(NC(=O)Nc5ccsc5)c4)c3)[nH]c12, the Inhibition was 41%. Molecule COc1ccc(CNc2ncnc3c2[nH]c2ccc(F)cc23)cc1 has an Inhibition of 71%. Cl.Oc1cccc(-c2nc3cc(C4=NC5CCCCC5N4)ccc3[nH]2)c1 (stereo not given) showed an Inhibition of 97%. In the case of O=C(NCCCCCN1CCC(c2c[nH]c3ccccc23)CC1)Nc1ccc(I)cc1, the Inhibition was 0%. Molecule CCCCOc1ccc(C(=O)C(CCC(CNC(C)(C)C)C(=O)c2ccc(OCCCC)cc2)CNC(C)(C)C)cc1.Cl (stereo not given) has an Inhibition of 92%. Molecule O=[N+]([O-])c1ccccc1/C=N/Nc1ccnc2ccc(C(F)(F)F)cc12 has an Inhibition of 36%. For COc1ccc(-c2cnc(N)c(-c3nc4cc(Br)ccc4[nH]3)c2)cc1.O=C(O)C(F)(F)F, the Inhibition was 3%.
